Values joined by “and” are separate entries in the source; they are usually repeats but may differ in a detail not shown here. Identical values can stand only once. Inconclusive results are not listed. Active and inactive are the calls of the source. Unless noted, calls follow the shape of the dose curve; as a rule, active = well fitted curve in the direction sought with a large enough effect in the repeat runs; inconclusive = weak or mixed curves; inactive = no such curve, though single readings can be large; an effect the other way counts as inactive or inconclusive.

From PubChem BioAssay (Tox21) come the findings set out here.

The nature of test [1]: qHTS assay for small molecule agonists of the p53 signaling pathway (AID 651631; calls by dose curve; also: nearly all actives have a fitted effect of over 15% in size; also: potency is read from the fitted curve at half-maximal effect). In a few lines:
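Fluorescence intensity from cleaved LiveBLAzer B/G substrate (2 h, room temperature) served as the signal. Beforehand, HCT-116 reporter cells bearing p53 response elements were treated 16 h at 37 °C with DMSO-dissolved compounds.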
For orientation: Quantitative high-throughput screening tests each substance at several concentrations.

Test [2] in a line: qHTS assay for small molecule disruptors of the mitochondrial membrane potential - cell viability (AID 720634; calls by dose curve; also: nearly all actives have a fitted effect of over 20% in size; also: potency is read from the fitted curve at half-maximal effect). In a few lines: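 Human hepatoma HepG2 cells were treated for 1 hr with test chemicals, then given m-MPI dye and CellTiter-Glo. Cell viability reflects luminescence proportional to cellular ATP.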
A short description of test [3]: qHTS assay to test for compound auto fluorescence at 590 nm (red) in HepG2 cells (AID 720674). The method in brief: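 Fluorescence at 590 nm emission following 540 nm excitation was recorded from HepG2 wells one hour after compound transfer, with DMSO-only wells as vehicle and Rose Bengal sodium equivalency as the scale.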
Test [4] is described as follows: qHTS assay to test for compound auto fluorescence at 535 nm (green) in HepG2 cells (AID 720675).
The nature of test [5]: qHTS assay to test for compound auto fluorescence at 460 nm (blue) in HEK293 cells (AID 720678). In a few lines: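 Measured: blue fluorescence (Ex 405/Em 460 nm) of compound-treated HEK293 cells, incubated overnight at 37C with 5% CO2 and scaled to triamterene equivalents.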
A short description of test [6]: qHTS assay to test for compound auto fluorescence at 590 nm (red) in HEK293 cells (AID 720679). In a few lines:
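Using HEK293 cells at 2,000 per well, the screen added 23 nL of each compound after cell attachment and incubated overnight (37C, 5% CO2). The plate reader then captured red-label fluorescence, Ex/Em 540/590nm.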

The nature of test [7]: qHTS assay to test for compound auto fluorescence at 535 nm (green) in HEK293 cells (AID 720680).
Test [8] in a line: qHTS assay to test for compound auto fluorescence at 460 nm (blue) in HEK293 cell free culture (AID 720681). In a few lines:
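Compounds were added to cell-free DMEM with 10% FBS and fluorescence read directly. The blue channel used 405 nm excitation and 460 nm emission, with triamterene as the reference fluorophore.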

The nature of test [9]: qHTS assay to test for compound auto fluorescence at 535 nm (green) in HEK293 cell free culture (AID 720682). In a few lines:
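Intrinsic compound fluorescence is measured in culture medium containing 10% FBS, with excitation at 485 nm and detection at 535 nm, referenced to fluorescein.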

Test [10] is described as follows: qHTS assay to test for compound auto fluorescence at 590 nm (red) in HEK293 cell free culture (AID 720683). In a few lines:
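Cell-free wells of DMEM with 10% FBS received compound, and intrinsic fluorescence was read at excitation/emission 540/590 nm. Values expressed as equivalence to Rose Bengal sodium.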

Test [11] is described as follows: qHTS assay to test for compound auto fluorescence at 590 nm (red) in HepG2 cell free culture (AID 720684). The method in brief:
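Compound was pinned into wells holding MEM with 10% FBS and no cells, and red fluorescence was read at Ex/Em 540/590 nm. Signal is expressed as auto fluorescence equivalency relative to Rose Bengal sodium.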

Test [12] in a line: qHTS assay to test for compound auto fluorescence at 460 nm (blue) in HepG2 cell free culture (AID 720685). In a few lines: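 Compound (23 nL) or DMSO pinned into cell-free MEM with 10% FBS; blue fluorescence read at 405/460 nm excitation/emission, expressed as auto-fluorescence equivalency to triamterene.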
The nature of test [13]: qHTS assay to test for compound auto fluorescence at 535 nm (green) in HepG2 cell free culture (AID 720686).
A short description of test [14]: qHTS assay to test for compound auto fluorescence at 460 nm (blue) in HepG2 cells (AID 720687). In a few lines: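 HepG2 cells in MEM with 10% FBS, attached overnight at 37 C, were exposed to compound or DMSO for 1 hr at 37 C, 5% CO2. Blue fluorescence was read at 405/460 nm, with triamterene as reference fluorophore.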
The target of test [15] is Glucocorticoid receptor (Homo sapiens) (UniProt P04150). Nature of the test: qHTS assay to identify small molecule antagonists of the glucocorticoid receptor (GR) signaling pathway (AID 720692; active = well fitted inhibition curve with a large enough effect in the signal ratio in the repeat runs, not every such curve was filed as active; the % refers to the signal ratio). The method in brief: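 Fluorescence from cleaved LiveBLAzer B/G FRET substrate reports GRE-driven beta-lactamase in HeLa cells; compounds are tested against 5 nM dexamethasone (final) over 18 h at 37 C, substrate incubation 2 h at room temperature.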

Test [16] in a line: qHTS assay for small molecules that induce genotoxicity in human embryonic kidney cells expressing luciferase-tagged ATAD5 (AID 651632). Also: nearly all actives have a fitted effect of over 15% in size. In a few lines:
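Genotoxicity read-out via ATAD5-luciferase: HEK293T cells, 16 hr compound incubation at 37C, Amplite detection.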

Test [17] in a line: qHTS assay for small molecule agonists of the p53 signaling pathway - cell viability (AID 651633; calls by dose curve; also: nearly all actives have a fitted effect of over 30% in size; also: potency is read from the fitted curve at half-maximal effect). In a few lines: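 p53RE-bla cells were treated with compound for 16 hours at 37 C. Cytotoxicity was then measured as CellTiter-Glo luminescence after 30 min at room temperature.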
Test [18] is described as follows: qHTS assay for small molecules that induce genotoxicity in human embryonic kidney cells expressing luciferase-tagged ATAD5 - cell viability (AID 651634; calls by dose curve; also: nearly all actives have a fitted effect of over 25% in size; also: potency is read from the fitted curve at half-maximal effect). The method in brief:
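Live-cell protease activity (CellTiter-Fluor, fluorescence) indicates viability. HEK293T cells with luciferase-tagged ATAD5; 15.5 hr compound treatment at 37C.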

A short description of test [19]: qHTS assay for small molecule disruptors of the mitochondrial membrane potential (AID 720635). Also: potency is read from the fitted curve at half-maximal effect. The method in brief:
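HepG2 cells exposed to compound 1 hr at 37C, then Mito-MPS dye 30 min. Ratio read of aggregate (540/590 nm) versus monomer (490/535 nm) fluorescence.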

Test [20] deals with Glucocorticoid receptor (Homo sapiens) (UniProt P04150). Nature of the test: qHTS assay to identify small molecule agonists of the glucocorticoid receptor (GR) signaling pathway (AID 720691; active = well fitted activation curve with a large enough effect in the signal ratio in the repeat runs, not every such curve was filed as active; the % refers to the signal ratio). The method in brief: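 Beta-lactamase reporter activity, read as fluorescence intensity, was measured in GR-bla HeLa cells exposed to compounds for 18 h at 37 C and then loaded with LiveBLAzer B/G FRET substrate for 2 h at room temperature.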

Chain of Glucocorticoid receptor (Homo sapiens) (P04150 whole entry, looked up): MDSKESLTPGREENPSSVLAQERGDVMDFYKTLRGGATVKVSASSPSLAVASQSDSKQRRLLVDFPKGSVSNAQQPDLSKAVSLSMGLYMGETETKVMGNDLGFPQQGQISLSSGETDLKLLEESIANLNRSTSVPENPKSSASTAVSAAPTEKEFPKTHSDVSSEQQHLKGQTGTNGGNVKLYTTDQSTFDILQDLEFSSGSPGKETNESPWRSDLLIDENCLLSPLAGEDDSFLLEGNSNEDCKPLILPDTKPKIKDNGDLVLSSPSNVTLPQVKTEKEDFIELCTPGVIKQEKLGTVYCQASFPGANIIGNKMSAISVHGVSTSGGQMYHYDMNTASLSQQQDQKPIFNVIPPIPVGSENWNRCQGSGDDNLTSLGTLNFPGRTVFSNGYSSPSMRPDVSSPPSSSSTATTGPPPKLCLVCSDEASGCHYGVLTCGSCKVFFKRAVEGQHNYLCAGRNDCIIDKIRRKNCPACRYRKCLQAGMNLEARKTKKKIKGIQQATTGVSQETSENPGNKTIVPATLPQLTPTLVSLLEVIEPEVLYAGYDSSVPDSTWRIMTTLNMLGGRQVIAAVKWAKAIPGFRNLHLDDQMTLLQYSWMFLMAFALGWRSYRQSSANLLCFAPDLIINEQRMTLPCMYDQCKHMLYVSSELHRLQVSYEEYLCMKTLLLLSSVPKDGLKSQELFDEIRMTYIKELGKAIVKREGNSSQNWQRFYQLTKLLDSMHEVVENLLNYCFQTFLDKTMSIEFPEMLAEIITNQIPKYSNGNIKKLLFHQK

Consider `O=C(O)c1cc[c]([Hg][Cl])cc1`, for which, in test [1], the Potency is 61.1 µM (active). The Potency entry in [2], in [5], in test [8], in test [12], in test [14] and in [15] was “inactive” in each case. Moreover, the result in [3], in test [4], in test [6], in [7], in test [9] and in test [10] was inactive. Moreover, the compound was classed as inactive in test [11] and in test [13].

For the compound `O=[N+]([O-])c1ccc(Oc2ccc(C(F)(F)F)cc2[N+](=O)[O-])cc1`, the Potency result in test [16], in test [17], in test [18], in test [5], in test [8] and in [12] was “inactive” in each case. Also, the Potency entry in test [14] and in test [20] was “inactive” each time. Moreover, the values for the Potency in [2] and in [19] were 19.3 µM (active) and 12.2 µM (active), respectively. Further, the result in test [3], in [4], in test [6], in test [7], in test [9] and in [10] was inactive. In addition, the result in test [11] and in [13] was inactive.

`c1ccc(OCC2CO2)cc1` (stereo unspecified): the Potency entry in test [1], in test [2], in [5], in test [8], in test [12] and in [14] was “inactive” throughout. In addition, the Potency result in test [20] and in test [15] was “inactive” in each case. For the same compound, the compound was called inactive in [3], in test [4], in [6], in [7], in [10] and in test [11]. For the same compound, the outcome in test [13] was inactive.

For `O=c1[nH]c2ccccc2n1C1CCN(CCCC(c2ccc(F)cc2)c2ccc(F)cc2)CC1`, the Potency entry in test [16], in test [8], in test [12] and in test [14] was “inactive” each time. Also, the Potency in test [17] was 23.7 µM (active) and 61.1 µM (active); in [18] it was 29.8 µM (active) and 54.5 µM (active). Moreover, the call in test [3], in [4], in test [6], in test [7], in [10] and in test [11] was inactive. Moreover, in [13], the call was inactive.

As for `CC[C@H]1C[C@@H]2C[C@H]3c4[nH]c5ccc(OC)cc5c4CCN(C2)[C@@H]13`, the Potency result in test [16], in test [17], in test [18], in test [2], in [5] and in [8] was “inactive” in each case. The Potency result in test [12] and in test [14] was “inactive” each time. In addition, the compound was classed as inactive in test [3], in test [4], in test [6], in test [7], in test [9] and in test [10]. Also, the compound was called inactive in [11] and in test [13].

For the compound `CC1CCC(C(C)C)C(OC(=O)c2ccccc2N)C1` (stereo unspecified), the Potency entry in [16], in test [18], in test [5], in test [8], in test [12] and in test [14] was “inactive” each time. Also, the Potency result in test [15] was “inactive”. For the same compound, the Potency was 26.6 µM (active) and 60.3 µM (active) in [17]; 13.3 µM (active) and 17 µM (active) in test [19]. The result in [3], in test [4], in [6], in test [7], in test [9] and in [10] was inactive. For the same compound, the result in test [11] and in [13] was inactive.

`CC1(C)[C@H](C(=O)O[C@H](C#N)c2cccc(Oc3ccccc3)c2)[C@@H]1/C=C(\Cl)C(F)(F)F`: the Potency entry in [16], in test [17], in test [5], in [8], in test [12] and in [14] was “inactive” each time. The Potency result in test [20] was “inactive”. Further, the Potency in test [19] is 25.3 µM (active). In addition, the call in test [3], in test [4], in [6], in test [7], in test [10] and in test [11] was inactive. Also, in test [13], the call was inactive.

As for `C=CCC1=C(C)C(OC(=O)C2C(C=C(C)C)C2(C)C)CC1=O` (stereo unspecified), the Potency entry in [16], in test [5], in [8], in test [12], in test [14] and in test [20] was “inactive” in each case. Besides, the Potency is 64.8 µM (active) in test [17], 11.5 µM (active) in [2] and 5.78 µM (active) in [19]. Besides, the outcome in test [3], in test [4], in test [6], in test [7], in test [9] and in test [10] was inactive. Besides, the compound was called inactive in test [11] and in [13].
